Columns and labels:
[1] = test system: Vero E6 infected with SARS-CoV-2; assay: morphology score (similarity to uninfected cells); higher = more like uninfected cells; conditions: 24 h
[2] = test system: Vero E6 infected with SARS-CoV-2; assay: SARS-CoV-2 infection rate relative to infected DMSO; higher = more infection, active = 60 or less; conditions: 24 h

SMILES: CNC(=O)c1cccc(NC(=O)N2CCC(Oc3ccccc3Cl)CC2)c1 (10 µM)
- morphology score [1]: -0.102
- SARS-CoV-2 infection rate [2]: 114% (inactive)

SMILES: N[C@H]1C[C@@H]1c1ccccc1 (racemic) [tranylcypromine] (10 µM)
- morphology score [1]: 0.0679
- SARS-CoV-2 infection rate [2]: 114% (inactive)

SMILES: O=C(Nc1ccccc1Br)N[C@@H]1CCN(c2ccc(C(F)(F)F)cn2)C1 (10 µM)
- morphology score [1]: 0.0714
- SARS-CoV-2 infection rate [2]: 94.5% (inactive)

SMILES: COc1cc2ncn(-c3cc(OCc4ccccc4C(F)(F)F)c(C(N)=O)s3)c2cc1OC (10 µM)
- morphology score [1]: -0.0651
- SARS-CoV-2 infection rate [2]: 106% (inactive)

SMILES: Nc1ccc2cc3ccc(N)cc3nc2c1 [proflavine-hemisulfate] (0.833333 µM)
- morphology score [1]: 0.26
- SARS-CoV-2 infection rate [2]: 80.5% (inactive)

SMILES: CCN1CCN(Cc2ccc(C(=O)Nc3ccc(C)c(Oc4ccc5c(c4)CC(=O)N5)c3)cc2C(F)(F)F)CC1 (0.833333 µM)
- morphology score [1]: 0.0277
- SARS-CoV-2 infection rate [2]: 104% (inactive)

SMILES: CC[C@@H]1C(=O)N(C)c2cnc(Nc3ccc(C(=O)N[C@H]4CC[C@H](N5CCN(CC6CC6)CC5)CC4)cc3OC)nc2N1C(C)C [volasertib] (10 µM)
- morphology score [1]: -0.314
- SARS-CoV-2 infection rate [2]: 104% (inactive)

SMILES: Clc1ccc(CCCOCCCN2CCCCC2)cc1 [pitolisant] (10 µM)
- morphology score [1]: 0.243
- SARS-CoV-2 infection rate [2]: 81% (inactive)

SMILES: CC(=O)OCC(=O)[C@@]1(O)CC[C@H]2[C@@H]3CCC4=CC(=O)CC[C@]4(C)[C@H]3[C@@H](O)C[C@@]21C [hydrocortisone-acetate] (10 µM)
- morphology score [1]: -0.00868
- SARS-CoV-2 infection rate [2]: 110% (inactive)

SMILES: O=C1c2cccc(O)c2C(=O)c2c(O)cc(CO)cc21 [aloe-emodin] (10 µM)
- morphology score [1]: 0.29
- SARS-CoV-2 infection rate [2]: 101% (inactive)

SMILES: C[C@@H]1CCO[C@H]2Cn3cc(C(=O)NCc4ccc(F)cc4F)c(=O)c(O)c3C(=O)N12 [dolutegravir] (10 µM)
- morphology score [1]: 0.0816
- SARS-CoV-2 infection rate [2]: 112% (inactive)

SMILES: Clc1ccc(N/N=C(\c2ccccc2)c2ccccn2)nc1 (10 µM)
- morphology score [1]: 0.0534
- SARS-CoV-2 infection rate [2]: 103% (inactive)

SMILES: C#C[C@]1(O)CC[C@H]2[C@@H]3CCC4=CC(=O)CC[C@@H]4[C@H]3CC[C@@]21C [Norethindrone (Norethisterone)] (10 µM)
- morphology score [1]: -0.0201
- SARS-CoV-2 infection rate [2]: 112% (inactive)

SMILES: Cc1c(-c2cnccn2)ssc1=S [oltipraz] (10 µM)
- morphology score [1]: -0.0383
- SARS-CoV-2 infection rate [2]: 109% (inactive)

SMILES: Cc1cn([C@H]2O[C@@H](CO)[C@H](O)[C@H]2F)c(=O)[nH]c1=O [clevudine] (10 µM)
- morphology score [1]: -0.0291
- SARS-CoV-2 infection rate [2]: 107% (inactive)

SMILES: CS(=O)(=O)Nc1ccc2oc3c(OC(F)F)ccc(C(=O)Nc4c(Cl)cncc4Cl)c3c2c1 [oglemilast] (10 µM)
- morphology score [1]: 0.291
- SARS-CoV-2 infection rate [2]: 92% (inactive)

SMILES: Cc1ccc(C)c([C@H](O)CNC(C)C)c1 [benzenemethanol,-2,5-dimethyl-[[(1-methylethyl)amino]methyl]] (10 µM)
- morphology score [1]: 0.0583
- SARS-CoV-2 infection rate [2]: 106% (inactive)

SMILES: O=c1[nH]c(CCl)nc2sc3c(c12)CCCC3 (10 µM)
- morphology score [1]: 0.193
- SARS-CoV-2 infection rate [2]: 104% (inactive)

SMILES: N#Cc1cccc(C(=O)Nc2cc(-c3ccccc3)nn2-c2ccccc2)c1 (10 µM)
- morphology score [1]: -0.166
- SARS-CoV-2 infection rate [2]: 104% (inactive)

SMILES: Cc1ccc2c(c1)c1c3n2CCNC3CCC1 (stereo not drawn) [pirlindole] (10 µM)
- morphology score [1]: 0.0112
- SARS-CoV-2 infection rate [2]: 106% (inactive)

SMILES: O=C1NC(=O)[C@@]2(CCOc3ccc(F)cc32)N1 [sorbinil] (10 µM)
- morphology score [1]: 0.139
- SARS-CoV-2 infection rate [2]: 98% (inactive)

SMILES: COc1ccc(N2CCOCC2)c2sc(NC(=O)N3CCC(C)(O)CC3)nc12 [tozadenant] (10 µM)
- morphology score [1]: 0.275
- SARS-CoV-2 infection rate [2]: 97% (inactive)

SMILES: C[C@](N)(Cc1ccc(O)c(O)c1)C(=O)O [methyldopa] (10 µM)
- morphology score [1]: -0.111
- SARS-CoV-2 infection rate [2]: 97.5% (inactive)

SMILES: CN(C)/C=N/c1c(I)cc(I)c(CCC(=O)O)c1I [iopodic-acid] (10 µM)
- morphology score [1]: 0.0727
- SARS-CoV-2 infection rate [2]: 104% (inactive)

SMILES: C[C@H](N)[C@H](O)c1ccc(O)c(O)c1 [levonordefrin] (10 µM)
- morphology score [1]: 0.0723
- SARS-CoV-2 infection rate [2]: 94.5% (inactive)

SMILES: O=c1[nH]c(=O)n([C@H]2CCCO2)cc1F (racemic) [ftorafur] (10 µM)
- morphology score [1]: -0.016
- SARS-CoV-2 infection rate [2]: 116% (inactive)

SMILES: CCn1cc(C(=O)O)c(=O)c2cc(F)c(N3CCN(C)CC3)cc21 [pefloxacin] (10 µM)
- morphology score [1]: 0.158
- SARS-CoV-2 infection rate [2]: 91.5% (inactive)

SMILES: O=c1sn(-c2cccc3ccccc23)c(=O)n1Cc1ccccc1 [tideglusib] (10 µM)
- morphology score [1]: 0.109
- SARS-CoV-2 infection rate [2]: 108% (inactive)

SMILES: N#Cc1c(N)nc(SCc2ncc[nH]2)c(C#N)c1-c1ccc(O)cc1 (10 µM)
- morphology score [1]: -0.0242
- SARS-CoV-2 infection rate [2]: 108% (inactive)

From the supplement of paper PMC13380429
